From PubChem BioAssay AID651678 (Sanford-Burnham Center for Chemical Genomics, 2012)
This is one part of the list. Active and inactive are the calls of the source. Cut-off read from the data, not from the text of the source: active = inhibition mostly above about 35% (no sharp cut-off); inactive = mostly below about 32%.

Target: Sentrin-specific protease 1 (Homo sapiens) (UniProt Q9P0U3)
Assay: human SENP1 catalytic domain inhibitors, confirmation, biochemical, FRET endpoint, single concentration (AID 651678);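 note: 0% = enzyme with DMSO and 100% = no enzyme control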
Conditions: recombinant SENP1, CyPet-SUMO1-YPet FRET cleavage; at 10 µM; active compounds read high

Chain of Sentrin-specific protease 1 (Homo sapiens) (Q9P0U3 419-644 limits assumed): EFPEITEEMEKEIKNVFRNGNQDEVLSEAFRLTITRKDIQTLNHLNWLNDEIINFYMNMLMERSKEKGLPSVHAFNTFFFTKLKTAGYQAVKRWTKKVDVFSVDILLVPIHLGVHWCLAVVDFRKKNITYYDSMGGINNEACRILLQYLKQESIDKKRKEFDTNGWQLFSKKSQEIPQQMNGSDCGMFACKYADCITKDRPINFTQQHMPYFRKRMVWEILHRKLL

COc1ccccc1N=Nc1c(O)[nH]c(=S)[nH]c1=O
inhibition: 52% (active)
